Hits are enriched below; roughly 19% of the tested compounds scored in any of these assays.
ELG1 DNA repair = blocks ELG1-dependent DNA repair in HEK293T cells; HEK293T ELG1-luciferase reporter, luminescence, 16 h; DNA damage induced by 5-fluorouridine; Potency, µM (titrated, usually from 46.1 µM), inactives show at the top dose activity change, negative = inhibition, most hits filed as inhibitors; 2.3% of 330,000 active; further: potency means the concentration at half of the fitted maximal effect; nearly all actives have a fitted effect of over 55% in size
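DMSO vehicle served as the neutral condition. Each well held 2,000 cells given 5-fluorouridine plus compound; after 16 hr at 37 °C/5% CO2, ONE-Glo was added and luciferase measured 30 min later.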
DT40 TDP1 CPT = growth inhibition of DT40 Tdp1-/-;hTDP1 cells with camptothecin (screen for TDP1 inhibitors); chicken DT40 Tdp1-/-;hTDP1 cells + 20 nM CPT, ATP luminescence, 48 h; Potency, µM (top dose mostly 46.2 µM), for inactives: at the top dose activity change, negative = growth inhibition, actives largely listed as inhibitors; 12% of 420,000 active; AID 686979; further: potency means the concentration at half of the fitted maximal effect; nearly all actives have a fitted effect of over 55% in size
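Chicken DT40 Tdp1-/- cells stably complemented with human TDP1 were seeded at 400 cells/well in medium containing 20 nM camptothecin, exposed to pin-transferred compounds, and grown at 37 °C for at least 48 hr. Viability was read as ATP luminescence.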
Giardia killer = kills Giardia lamblia. Giardia lamblia trophozoite viability. activity change, % at 7.66 µM, hits read low. 0.15% of 340,000 active. AID 540267; in the data active means activity change below about -80%; inconclusive means between about -30% and that limit;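 further: parasites exposed to compound for two days anaerobically before the ATP read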
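Trophozoite viability was measured as ATP-dependent luminescence, read 15-30 min after reagent addition. Before that, parasites at 100 cells/well were exposed to compounds for 48 h, anaerobically, at 37 deg C.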
TDP1 cell noCPT = qHTS for Inhibitors of human tyrosyl-DNA phosphodiesterase 1 (TDP1): qHTS in cells in absence of CPT; 15% of 420,000 active; AID 686978, 2013; DT40 Tdp1-/- hTDP1 cells, no CPT, ATP luminescence, 48 h; Potency, µM (doses to about 46.2 µM), for the others: top-dose activity change, negative = growth inhibition, usual class: inhibitors; further: potency means the concentration at half of the fitted maximal effect; nearly all actives have a fitted effect of over 55% in size
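No-CPT arm: Tdp1-/-;hTDP1 DT40 cells (400/well) plus compounds, incubated ≥48 hr at 37 °C. Readout CellTiter-Glo luminescence.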
TDP1 inh = blocks human tyrosyl-DNA phosphodiesterase 1; Q9NUW8; recombinant TDP1, AlphaScreen DNA substrate cleavage; Potency, µM (doses to about 130 µM), without a hit: at the highest dose activity change, negative = inhibition, most hits filed as inhibitors; 0.28% of 350,000 active; AID 485290; further: potency means the concentration at half of the fitted maximal effect; nearly all actives have a fitted effect of over 40% in size
Target sequence (Q9NUW8 whole entry, looked up): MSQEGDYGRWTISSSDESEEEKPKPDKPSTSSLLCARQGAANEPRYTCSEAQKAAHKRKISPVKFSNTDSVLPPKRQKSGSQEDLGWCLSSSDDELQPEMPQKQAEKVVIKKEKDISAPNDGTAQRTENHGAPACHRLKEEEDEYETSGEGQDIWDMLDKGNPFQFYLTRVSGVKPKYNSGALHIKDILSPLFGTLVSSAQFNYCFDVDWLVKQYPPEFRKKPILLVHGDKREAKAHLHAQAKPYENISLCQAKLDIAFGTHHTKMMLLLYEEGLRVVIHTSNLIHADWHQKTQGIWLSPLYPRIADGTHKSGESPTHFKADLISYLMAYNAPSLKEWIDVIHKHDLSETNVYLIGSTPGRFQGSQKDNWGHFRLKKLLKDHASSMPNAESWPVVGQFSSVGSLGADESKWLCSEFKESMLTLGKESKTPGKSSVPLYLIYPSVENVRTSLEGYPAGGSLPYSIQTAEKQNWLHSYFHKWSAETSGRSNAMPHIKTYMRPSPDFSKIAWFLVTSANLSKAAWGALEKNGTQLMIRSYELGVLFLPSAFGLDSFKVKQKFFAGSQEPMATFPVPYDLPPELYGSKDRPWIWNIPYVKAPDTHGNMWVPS
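AlphaScreen read-out: signal falls as enzyme removes the 3' tyrosine-FITC from a 5'-biotinylated DNA oligo (15 nM, 5 min, RT). Enzyme was E. coli-made recombinant Tdp1 at 1 nM, exposed to compound for 15 min beforehand; beads 10 ug/ml, 10 min.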
IL-1B inflam inh = inhibitors of inflammasome signaling (IL-1 beta secretion); 4.7% of 360,000 active; activity change, % at 57.5 µM; THP-1 LPS/ATP IL-1B secretion, AlphaLISA, 16 h; hits give low values; in the data active means activity change below about -50%; inconclusive means mostly about -30% to -49%
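Secreted IL-1B measured by AlphaLISA bead assay after 16 h compound exposure of THP-1 cells; compounds (final up to 57.5 uM) added 1 h before LPS (250 ng/mL) and ATP (1.25 mM) stimulation; lower signal means less secretion.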
* = called active by the depositor; ? = inconclusive; . = no result shown; ! = a repeat was not active; [ ] = dose if it differs, or a comment. Unless noted, the call rests on the fitted dose curve; in most records, active means well fitted curve in the direction sought with a large enough effect; inconclusive means small, poorly fitted or top-dose-only effect, or another doubt; inactive means no such curve, though single readings can be large; an effect the other way counts as inactive or inconclusive. On the % scale 0 is the no-effect control and ±100 the full control effect.

SMILES	ELG1 DNA repair	DT40 TDP1 CPT	Giardia killer	TDP1 cell noCPT	TDP1 inh	IL-1B inflam inh
Cc1ccc(Cn2c(C(C)Nc3nc(-c4ccc(F)cc4)cs3)nc3cc(Cl)c(Cl)cc32)cc1 (stereo not given)	.	29.1µM*	-6.6	?	.	30.5
CCC(=O)c1ccc2c(c1)N(CCCN1CCN(CCO)CC1)c1ccccc1S2	.	2.99µM*	.	4.73µM*	.	.
COCc1c(C(=O)NCCc2ccc(OC(F)F)cc2)oc2ccccc12	0.0%	13µM*	?	11.6µM*	-11.2%	-8.2
CCOc1ccccc1-n1c(SCC(=O)Nc2ccc(CC)cc2)nc2n[nH]c(C)c2c1=N	-19.2%	11.6µM*	7.4	13µM*	6.1%	-7.1
CN(C)c1cccc(C(=O)NNC(=O)NC2CCCCC2)c1	?	11.6%	-3.0	6.4%	5.5%	-5.4
C=CCN(CC=C)C(=S)NC(=O)/C=C/c1ccc(C)cc1	6.3%	-16.3%	13.1	?	0.0%	3.3
O=C(Nc1ccc(F)cc1)C1CCCN(S(=O)(=O)c2ccc3[nH]c(=O)ccc3c2)C1 (stereo not given)	13.5%	?	18.3	?	.	5.5
COc1cc2ccccc2cc1C(=O)Nc1cccc(-c2nc3cc(C)c(C)cc3o2)c1	.	?	.	14.6µM*	1.3%[12.3 µM]	.
COc1ccccc1CNC(=O)c1c(-c2ccccc2Cl)noc1C	-3.5%	?	17.8	?	2.7%	13.6
O=C1C2C3C=CC(C4CC34)C2C(=O)N1/N=C/c1ccc(-c2ccc(Cl)cc2[N+](=O)[O-])o1 (stereo not given)	?	?	5.0	?	5.0%	0.0
O=C(NCc1ccc(Cl)cc1)C1CCN(S(=O)(=O)N2CCOCC2)CC1	9.9%	-10.3%	4.8	-16.2%	7.4%	24.7
Cc1ccc(NC(=O)CSc2cn(CC(=O)N3CCCCCC3)c3ccccc23)cc1	.	-23.2%	.	?	0.9%	.
COc1ccc(CN(CC2CCCO2)C(=O)CN2C(=O)COc3ccccc32)cc1OC (stereo not given)	11.6µM*	-10.8%	-25.8	-20.9%	8.2%[56.1 µM]	-14.1
COc1ccc(/C=N/NC(=O)c2c(C)n(C)c3ccc(OC)cc23)c(OC)c1	-14.3%	-26.0%	20.4	?	2.6%	6.6
CSc1nnc(Cn2c(=O)sc3ccccc32)n1-c1cccc(Cl)c1	11.4%	?	1.8	?	1.0%	-3.4
O=C(NCCCCc1ccccc1)c1cccc(NC(=O)C2CCCC2)c1	.	?	-5.6	?	.	?
COc1ccc(/C=C/C(=O)c2cc(Cl)ccc2O)c(OC)c1	?	?	-18.1	?	.	-99.6*
CC[C@](N)(CCC(=O)O)C(=O)O	.	-2.1%	.	18.8µM*!	1.2%	.
O=c1[nH]ncc(N2CCN(C(c3ccccc3)c3ccccc3)CC2)c1Cl	-3.1%	20.6µM*	8.1	10.3µM*	2.8%	-1.4
CCCCCC[n+]1ccccc1/C=C/c1ccc(N(C)C)cc1	.	0.058µM*	.	0.0517µM*	.	?
Cc1ccc(-c2nn(CCC(=O)NCC3CCCO3)c(=O)c3ccccc23)cc1 (stereo not given)	26.4%	-3.3%	1.9	4.1%	4.9%	-15.1
CCCNC(=O)N1C[C@H](O)COC[C@H]2O[C@@H](CC(=O)N[C@@H]3CCN(Cc4ccccc4)C3)CC[C@@H]21	.	10.4%	.	-2.1%	.	-19.9
O=C(NC1CCS(=O)(=O)C1)c1cccs1 (stereo not given)	29.4%	17.1%	0.5	-16.2%	-8.3%	1.2
Cc1ccccc1NC(=O)c1sc2nc(-c3cc4ccccc4oc3=O)[nH]c(=O)c2c1C	.	8.2µM*	.	?	0.0%	.
CN(C)c1ccc(-c2ccnc3c2CC(C)(C(=O)NCc2ccccc2)O3)cc1 (stereo not given)	.	2.91µM*	.	5.17µM*	.	45.6
O=C(Nc1cccc(C(F)(F)F)c1)C1CCN(c2nnc(-n3cccc3)s2)CC1	.	?	.	20.6µM*	2.8%	.
Cc1ccc(NC(=O)c2ccc3snnc3c2)cc1Cl	.	-10.4%	.	-16.1%	5.1%	.
